TGFb SMAD3 inh: inhibitors of TGF-b signaling | AID 588855 | 1.2% of 410,000 active | HepG2 CAGA-GFP TGF-b/SMAD3 reporter, GFP fluorescence, 18 h; TGF-beta stimulated, 500 pg/mL final | Potency, µM (titrated, usually from 46.1 µM), without a hit: top-dose activity, negative = inhibition, usual class: inhibitors; note: potency is the fitted concentration of half-maximal effect; % is set by controls: 0 for no effect and ±100 for the full control effect; nearly all actives have a fitted effect of over 65% in size
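Per well, imaged GFP fluorescence of HEPG2 CAGA-GFP cells gives the signal; cells get compound, then TGF-beta (500 pg/mL final), 18 h at 37 degrees C; %Activity versus -TGF-beta and +DMSO controls.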
ASM inhibitor: blocks human secretory acid sphingomyelinase; 0.006% of 340,000 active; placental ASM, HMU-PC fluorogenic substrate, 60 min; Potency, µM (series often up to 57.5 µM), without a hit: top-dose activity change, negative = inhibition, actives largely listed as inhibitors; P17405; note: potency is the fitted concentration of half-maximal effect
Target sequence (P17405 47-631 limits assumed): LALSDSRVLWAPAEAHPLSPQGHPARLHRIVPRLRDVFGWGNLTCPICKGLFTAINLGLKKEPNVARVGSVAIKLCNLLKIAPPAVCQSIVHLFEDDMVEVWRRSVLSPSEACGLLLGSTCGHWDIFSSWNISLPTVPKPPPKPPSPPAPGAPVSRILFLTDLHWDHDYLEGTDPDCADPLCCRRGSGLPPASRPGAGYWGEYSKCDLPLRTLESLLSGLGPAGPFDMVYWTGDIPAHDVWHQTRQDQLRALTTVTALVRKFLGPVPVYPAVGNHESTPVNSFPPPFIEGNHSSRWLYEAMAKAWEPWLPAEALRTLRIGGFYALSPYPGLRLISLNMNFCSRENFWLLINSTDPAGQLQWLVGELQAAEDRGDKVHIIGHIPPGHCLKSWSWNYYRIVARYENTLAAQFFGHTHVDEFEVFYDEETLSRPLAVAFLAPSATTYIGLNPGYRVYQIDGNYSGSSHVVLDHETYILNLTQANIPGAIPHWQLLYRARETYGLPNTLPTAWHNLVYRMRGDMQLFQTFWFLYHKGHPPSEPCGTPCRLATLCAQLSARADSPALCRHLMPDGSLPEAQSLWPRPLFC
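Human placenta-derived ASM preincubated with compound 10 min at room temperature, then reacted with 9 uM (final) fluorogenic HMU-PC substrate for 60 min at 37 C. Stop solution raises pH to 10; fluorescence read at Ex 386/Em 447 nm.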
IL1B secr inh: inhibitors of inflammasome signaling (IL-1 beta secretion) | THP-1 LPS/ATP IL-1B secretion, AlphaLISA, 16 h; active compounds read low | activity change, % at 57.5 µM | 4.7% of 360,000 active | AID 743279; in the data active = activity change below about -50%; inconclusive = mostly about -30% to -49%; note: % is set by controls: 0 for no effect and ±100 for the full control effect
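Secreted IL-1B measured by AlphaLISA bead assay after 16 h compound exposure of THP-1 cells; compounds (final up to 57.5 uM) added 1 h before LPS (250 ng/mL) and ATP (1.25 mM) stimulation; lower signal means less secretion.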
DT40 TDP1 CPT: growth inhibition of DT40 Tdp1-/-;hTDP1 cells with camptothecin (screen for TDP1 inhibitors); chicken DT40 Tdp1-/-;hTDP1 cells + 20 nM CPT, ATP luminescence, 48 h; Potency, µM (doses to about 46.2 µM), for inactives: at the top dose activity change, negative = growth inhibition, actives largely listed as inhibitors; 12% of 420,000 active; note: potency is the fitted concentration of half-maximal effect; % is set by controls: 0 for no effect and ±100 for the full control effect; nearly all actives have a fitted effect of over 55% in size
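Chicken DT40 Tdp1-/- cells complemented with human TDP1, 400 cells/well, exposed to compounds plus 20 nM camptothecin for at least 48 h at 37 C; viability read as ATP content by CellTiter-Glo luminescence.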
HepG2 tox: kills HepG2 cells in TGF-b inhibitor counter-screen | Potency, µM (doses to about 46.1 µM), for inactives: at the highest dose activity change, negative = cytotoxicity, most hits filed as cytotoxic | HepG2 CAGA-GFP viability, ATP luminescence, 18 h | 0.76% of 410,000 active; note: potency is the fitted concentration of half-maximal effect
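CellTiter-Glo luminescence gave cytotoxicity after 18 hours at 37 degrees C. The cells were HepG2 CAGA-GFP in 1% FBS DMEM, stimulated with 500 pg/mL TGF-beta after compound addition. %Activity was normalised to no-cell wells (complete cell-killing) and DMSO (no toxicity), and curves were fitted and classified.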
TDP1 cell noCPT: qHTS for Inhibitors of human tyrosyl-DNA phosphodiesterase 1 (TDP1): qHTS in cells in absence of CPT; 15% of 420,000 active; DT40 Tdp1-/- hTDP1 cells, no CPT, ATP luminescence, 48 h; Potency, µM (highest dose often 46.2 µM), for the others: at the highest dose activity change, negative = growth inhibition, actives largely listed as inhibitors; note: potency is the fitted concentration of half-maximal effect; % is set by controls: 0 for no effect and ±100 for the full control effect; nearly all actives have a fitted effect of over 55% in size
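Readout: luminescence from CellTiter-Glo after 30 min in the dark at RT. Cells: DT40 Tdp1-/- with stable hTDP1, 400/well. Exposure: compounds alone, ≥48 hr, 37 °C.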
Starred values were filed as active, the others as inactive; ! = not active in a repeat. In the library only some 19% were active in any assay of this set; here they are far more common. Unless noted, calls come from the whole dose curve; as a rule, active = well fitted curve in the direction sought with a large enough effect; inconclusive = small, poorly fitted or top-dose-only effect, or another doubt; inactive = no such curve, though single readings can be large; an effect the other way counts as inactive or inconclusive.

How did Cc1ccc(Cl)cc1N1CCN(C(=O)CCSCc2ccccc2F)CC1 do in these assays?
TGFb SMAD3 inh: inconclusive; DT40 TDP1 CPT: inconclusive; HepG2 tox: -44.4%; TDP1 cell noCPT: 23.1µM*

How did CCc1ccc(N(CC(=O)N2CCCC2)S(C)(=O)=O)cc1 do in these assays?
TGFb SMAD3 inh: -8.6%; IL1B secr inh: -2.9; DT40 TDP1 CPT: 3.9%; HepG2 tox: -11.0%; TDP1 cell noCPT: inconclusive

What do the screens show for `COc1ccc(-c2ccc3c(N)c(C(=O)c4ccc(OC)c(OC)c4)sc3n2)cc1`?
TGFb SMAD3 inh: inconclusive; ASM inhibitor: -5.0%; IL1B secr inh: 1.7; DT40 TDP1 CPT: 9.2µM*!; HepG2 tox: -25.4%; TDP1 cell noCPT: 9.2µM*

Results for Cc1ccc(C)c(S(=O)(=O)N2CCCOC2CNC(=O)C(=O)NCc2cccnc2)c1 (stereo not given) ?
TGFb SMAD3 inh: -2.5%; ASM inhibitor: 2.1%; IL1B secr inh: 43.5; DT40 TDP1 CPT: -3.1%; HepG2 tox: -3.8%; TDP1 cell noCPT: -10.9%

What do the screens show for `C=CCN1CC[C@@H](O)C(=C)S1(=O)=O`?
TGFb SMAD3 inh: -6.5%; DT40 TDP1 CPT: -10.2%; HepG2 tox: -11.3%; TDP1 cell noCPT: -14.0%

Results for O=C(C1CCN(C2CC(=O)N(c3cccc(Cl)c3)C2=O)CC1)N1CCCC1 (stereo not given) ?
TGFb SMAD3 inh: inconclusive; ASM inhibitor: 4.6%; IL1B secr inh: 2.2; DT40 TDP1 CPT: 16.4µM*; HepG2 tox: -0.7%; TDP1 cell noCPT: inconclusive

Results for CCOC(=O)C1CCN(C(=O)c2cc(-c3ccncc3)nc3ccccc23)CC1 ?
TGFb SMAD3 inh: 19.9%; ASM inhibitor: -4.8%; IL1B secr inh: 10.4; DT40 TDP1 CPT: inconclusive; HepG2 tox: -21.7%; TDP1 cell noCPT: 20.6µM*

How did Cc1nnc(N2C(=O)c3cccc4c([N+](=O)[O-])ccc(c34)C2=O)s1 do in these assays?
TGFb SMAD3 inh: inconclusive; ASM inhibitor: 0.5%; IL1B secr inh: -95.4*; DT40 TDP1 CPT: 7.31µM*; HepG2 tox: -23.2%; TDP1 cell noCPT: 4.61µM*

What do the screens show for `C[C@]12c3[nH]c4cc(-c5ccco5)ccc4c3CCN1C(=O)[C@@H](CC(=O)NCCc1ccccn1)C[C@@H]2C(=O)N1CCOCC1`?
TGFb SMAD3 inh: -12.0%; ASM inhibitor: 20.2%; IL1B secr inh: 9.8; DT40 TDP1 CPT: inconclusive; HepG2 tox: 0.5%; TDP1 cell noCPT: inconclusive

How did O=C(NNC(=O)c1cc(-c2ccc(Cl)c(Cl)c2)nc2ccccc12)Nc1ccccc1 do in these assays?
TGFb SMAD3 inh: inconclusive; ASM inhibitor: -16.2%; IL1B secr inh: inconclusive; DT40 TDP1 CPT: 14.6µM*; HepG2 tox: -0.2%; TDP1 cell noCPT: inconclusive

How did CC(C)C(=O)NC(=S)Nc1ccc(S(=O)(=O)N2CCCC2)cc1 do in these assays?
TGFb SMAD3 inh: -29.0%; ASM inhibitor: 5.5%; IL1B secr inh: -1.3; DT40 TDP1 CPT: inconclusive; HepG2 tox: -29.9%; TDP1 cell noCPT: 16.4µM*

How did O=S(=O)(c1ccccc1)N1CCC(O)(CN2CCN(c3ccccc3)CC2)CC1 do in these assays?
TGFb SMAD3 inh: 0.0%; ASM inhibitor: 0.6%; IL1B secr inh: 29.9; DT40 TDP1 CPT: -4.2%; HepG2 tox: -1.4%; TDP1 cell noCPT: -11.6%

How did COc1ccc(NC(=O)c2c(NC(=O)c3cccc(C)c3)sc3c2CCCC3)cc1 do in these assays?
TGFb SMAD3 inh: -1.6%; DT40 TDP1 CPT: -1.2%; HepG2 tox: 1.0%; TDP1 cell noCPT: -14.0%

How did CCOC(=O)C1CCN(C(=O)CCS(=O)(=O)c2ccc3c(c2)n(C)c(=O)c(=O)n3C)CC1 do in these assays?
TGFb SMAD3 inh: -5.9%; ASM inhibitor: 1.7%; IL1B secr inh: 5.6; DT40 TDP1 CPT: 2.3%; HepG2 tox: 6.1%; TDP1 cell noCPT: -1.2%

What do the screens show for `CCOC(=O)c1ccc(CN2C(=O)c3ccccc3S2(=O)=O)cc1`?
TGFb SMAD3 inh: 0.4%; ASM inhibitor: -1.8%; IL1B secr inh: 35.2; DT40 TDP1 CPT: -4.2%; HepG2 tox: 10.2%; TDP1 cell noCPT: -4.6%

Results for COCOCCn1cc(CN2CCS(=O)(=O)N(Cc3ccc(-c4ccc(F)cc4)cc3)C(C(C)C)C2=O)nn1 (stereo not given) ?
TGFb SMAD3 inh: inconclusive; IL1B secr inh: inconclusive; DT40 TDP1 CPT: inconclusive; HepG2 tox: -27.7%; TDP1 cell noCPT: 18.4µM*

How did COc1ccc(N2CCN(C(=O)c3cc4c(=O)n(Cc5cccs5)ccc4nc3C)CC2)cc1 do in these assays?
TGFb SMAD3 inh: -35.1%; DT40 TDP1 CPT: inconclusive; HepG2 tox: -11.2%; TDP1 cell noCPT: 25.9µM*

What do the screens show for `Cc1ccc(NC(=S)N(CCN2CCOCC2)Cc2ccccc2F)cc1`?
TGFb SMAD3 inh: 4.8%; ASM inhibitor: -2.5%; IL1B secr inh: 1.8; DT40 TDP1 CPT: 3.1%; HepG2 tox: -1.2%; TDP1 cell noCPT: -0.4%

Results for Cc1ccc(NC(=O)C2CCCN(S(=O)(=O)c3cccc4cccnc34)C2)cc1 (stereo not given) ?
TGFb SMAD3 inh: inconclusive; ASM inhibitor: -2.9%; IL1B secr inh: 24.8; DT40 TDP1 CPT: inconclusive; HepG2 tox: 4.2%; TDP1 cell noCPT: 20.6µM*

Results for CCOC(=O)c1c(S(=O)(=O)N2CCCC(C(=O)Nc3cccc(C#N)c3)C2)c(C)n(C)c1C (stereo not given) ?
TGFb SMAD3 inh: -42.8%; DT40 TDP1 CPT: inconclusive; HepG2 tox: -10.0%; TDP1 cell noCPT: inconclusive

What do the screens show for `O=C(Nc1ccccc1)N(C1=NCCC1)c1ccc(OC(F)F)cc1`?
TGFb SMAD3 inh: 1.3%; ASM inhibitor: -14.6%; IL1B secr inh: -27.3; DT40 TDP1 CPT: -14.9%; HepG2 tox: -24.6%; TDP1 cell noCPT: inconclusive

What do the screens show for `CSc1ccc(/C=C2\C=Cc3ccccc32)cc1`?
TGFb SMAD3 inh: 4.2%; DT40 TDP1 CPT: 4.8%; HepG2 tox: 1.2%; TDP1 cell noCPT: inconclusive

What do the screens show for `CCC(=O)N1c2ccc(S(=O)(=O)CCC(=O)NCc3ccc(OC)cc3)cc2CC1C` (stereo not given)?
TGFb SMAD3 inh: 17.8%; DT40 TDP1 CPT: inconclusive; HepG2 tox: -3.8%; TDP1 cell noCPT: inconclusive

Assay outcomes from PubChem BioAssay.
